Results reported in PubChem BioAssay AID1578 (Sanford-Burnham Center for Chemical Genomics, 2009).
Several values for one entry are separate records, joined by “and”; a condition that tells them apart may be missing. Identical values can stand only once. In all, about 290,000 compounds went through this assay and about 3,000 (1%) were called active. Many of the other results were omitted from the sample, so actives are more common in it than they were. A number with no mark means an inactive call. No stated cut-off is given here; in the data, active means inhibition mostly above about 36% (no sharp cut-off); inactive means mostly below about 34%.

Test: NOD1 signaling inhibitors, primary screen, cell-based, luminescence, uHTS (AID 1578);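 further: HEK-293T reporter cells stimulated with the NOD1 agonist gamma-tri-DAP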
Conditions: NOD1-driven NF-kB luciferase reporter cells, at 4 µM, hits give high values

| Structure (SMILES) | inhibition |
| --- | --- |
| O=C(O)c1cc(-c2ccc(Cl)cc2)n(-c2ccccc2)n1 | -29.5% |
| Cc1[nH]c2ccccc2c1C(=O)CSC(=S)N1CCOCC1 | 3.9% |
| O=C(CCC1CCCCC1)Nc1nnc(C(F)(F)F)s1 | 77.4% (active) |
| Cc1ccc(C)c(OCC(O)CNC2CCCC2)c1 (stereo unspecified) | -40.4% |
| Nc1nc(CSCc2ccccc2)nc(N2CCOCC2)n1 | 2% |
| CCOC(=O)CNC(=O)C(CC(N)=O)NC(=O)OC(C)(C)C (stereo unspecified) | -7.6% |
| FC(F)(F)c1cc(-c2ccccc2)nc(N2CCCCCC2)n1 | 37.9% (active) |
| Cn1c(=O)c([N+](=O)[O-])c(Cl)c2ccccc21 | -31.4% |
| CO/N=C/c1ccc(N2CCCC2)c([N+](=O)[O-])c1 | -21.4% |
| O=C(O)c1ccc(-c2nc3ccccc3[nH]2)cc1 | -38.1% |
| CC(=O)c1c(C)[nH]c(C(=O)OCC(=O)Nc2ccccc2Cl)c1C | 51.1% (active) |
| O=[N+]([O-])c1cc(/C=N\Nc2ccccn2)ccc1Cl | -18.5% |
| Cc1cccc(C(=O)N=c2sccn2C)c1[N+](=O)[O-] | -69.7% |
| O=C1C=C(NCc2ccccc2)c2ccccc2C1=O | 78.8% (active) |
| COc1ccc(C2C(C#N)=C(N)N(c3cccnc3)C3=C2C(=O)CC(C)(C)C3)cc1OC (stereo unspecified) | 63.5% (active) |
| CCOc1ccc2c(c1)C(C)=CC(C)(C)N2S(=O)(=O)c1ccc(NC(C)=O)cc1 | 74.1% (active) |
| O=C(C[N+]1(CC#Cc2ccccc2)CCOCC1)c1ccccc1 | -26.9% |
| CN(CC1CCN(CCc2cccc(C(F)(F)F)c2)CC1)C(=O)c1ccc(F)cc1 | 18.5% |
| COc1ccc2cc(C#N)c(N3CCOCC3)nc2c1 | 2.7% |
| COP(=O)(OC)C(Nc1ccc([N+](=O)[O-])cc1)c1ccccc1 (stereo unspecified) | -11.2% |
| O=C(Nc1nccs1)c1ccc(N2CCOCC2)c([N+](=O)[O-])c1 | -45.2% |
| CCOc1ccccc1NC(=S)NC(=O)C1CCCCC1 | -8% |
| COc1ccc(C(=O)CC(=O)c2ccc(OC)cc2)cc1 | -23.3% |
| CCCCCCc1nc2ccccc2c(=O)n1NC(=O)c1c(O)c2cccc3c2n(c1=O)CCC3 | 46.9% |

| Structure (SMILES) | inhibition |
| --- | --- |
| O=C(/C=C/c1ccccc1Br)c1ccc2c(c1)OCO2 | -20% |
| Cc1ccc(C(=O)OC/C(O)=C(\C#N)c2nc3ccccc3[nH]2)cc1S(=O)(=O)N1CCOCC1 | 20.1% |
| CCCCCCCN(C(=O)CCl)c1ccccc1C | 27.2% |
| CC(C)(C)c1ccc(/C=C2\SC(=O)N(CCNC(=O)c3cccc(S(=O)(=O)N4CCOCC4)c3)C2=O)cc1 | 74.4% (active) |
| N#C/C(=C(/O)c1ccc(Cl)cc1)c1nc2ccccc2[nH]1 | 3.5% |
| O=c1c2c3c(sc2nc2n1CCC2)CCCCC3 | -41% |
| CCOC(=O)Cc1csc(NC(=O)CSc2ncnc3c2cnn3-c2ccccc2Cl)n1 | -4.7% |
| COc1cc(/C=C(\C#N)C(=O)N2CCOCC2)ccc1OCc1ccccc1 | -23.3% |
| COc1ccccc1-n1c(-c2ccccc2)c[n+]2c1CCc1ccccc1-2 | 52.9% (active) and 68.6% (active) |
| Cn1cnnc1SCc1ccc(C#N)cc1Cl | -35.4% |
| CCOc1ccccc1C(=O)N/N=C/c1ccoc1 | -17.7% |
| CC1Cc2ccccc2N1C(=O)CN1CCC(n2nnc3cc(C(F)(F)F)ccc32)CC1 (stereo unspecified) | 23.9% |
| COC(=O)c1cn(NC(=O)c2cc([N+](=O)[O-])ccc2F)c(=O)c2ccccc12 | 78% (active) |
| CSc1ccc(/C=C/C(=O)OCC(=O)N(C)CCC#N)cc1 | -23% |
| COc1ccc(NC(=O)CSc2ccc(-c3sc(C)nc3C)nn2)cc1 | -17.2% |
| CCOc1ccc(NC(=O)CSc2nnc(N)s2)c([N+](=O)[O-])c1 | -24.6% |
| O=C(NC(=S)Nc1nc(-c2cccc([N+](=O)[O-])c2)cs1)c1cc(Cl)ccc1Cl | 13.4% |
| Cn1c(SCC(=O)NCCc2ccccc2)nnc1-c1ccncc1 | -5.8% |
| CCOC(=O)c1ccc(N/N=C/c2cc(Br)cc([N+](=O)[O-])c2O)cc1 | 97.2% (active) |
| COn1c(-c2ccccc2)nc2ccc(Cl)cc21 | -72.4% |
| O=C(Nc1ccc(S(=O)(=O)Nc2nccs2)cc1)c1ccc(N2C(=O)c3ccccc3C2=O)cc1 | -25.2% |
| COc1ccccc1N1CCN(C2CCCN(C(=O)CCC(C)=O)C2)CC1 (stereo unspecified) | -21% |
| FC(F)(F)c1cccc(-c2ccc(/C=N/Nc3nncc(-c4ccccc4)n3)o2)c1 | -58.3% |
| ON=C1c2cc(OCCN3CCCCC3)ccc2-c2ccc(OCCN3CCCCC3)cc21 | 0.3% |

| Structure (SMILES) | inhibition |
| --- | --- |
| NNC(=O)c1cc(Cl)ccc1Cl | -38.8% |
| C=CCNC(=S)N/N=C/c1ccc(C(F)(F)F)cc1 | 52.7% (active) |
| CC1=Nc2cc(C(=O)NCCCOC(C)C)ccc2Sc2ccccc21 | 3.6% |
| Cc1nc2sc3c(NCc4ccco4)ncnc3c2c2c1COC(C)(C)C2 | 20.3% |
| OC(COc1ccccc1)CN1CCC(Cc2ccccc2)CC1 (stereo unspecified) | -20.8% |
| COc1ccc(C2/C(=C(/O)c3ccccc3)C(=O)C(=O)N2C)cc1 (stereo unspecified) | -38.6% |
| Cc1ccccc1N1CCN(C(=O)c2ccccc2NC(=O)C2CC=CCC2C(=O)O)CC1 (stereo unspecified) | -15.8% |
| O=C(NCc1cccnc1)C1CCCN(S(=O)(=O)c2cccc3nsnc23)C1 (stereo unspecified) | -7.8% |
| Cc1cc(C(=O)NC2CCCCC2C)c2ccccc2n1 (stereo unspecified) | 1.8% |
| CC1=NNC(=O)C1C(c1ccc(Cl)cc1)C(C#N)C#N (stereo unspecified) | -7.3% |
| CCCCCCC(=O)Nc1ccc(Cl)cn1 | -24.4% |
| COc1ccc(NC(=O)CSc2nnc(CN3CCOCC3)n2C)cc1Cl | -15% |
| Fc1ccc(N=c2ssnc2Cl)c(F)c1 | -14.2% |
| CCc1c(C)nc2ncnn2c1NCCc1ccccc1 | 24% |
| C=CCNC(=S)N1CCC(C(=O)c2ccc(F)cc2)CC1 | -20.4% |
| O=C(CNCc1ccc(F)cc1)Nc1ccc(S(=O)(=O)N2CCOCC2)cc1 | -26.8% |
| O=C(NC(=S)Nc1cccc2[nH]ncc12)c1ccccc1 | 68.4% (active) |
| O=C(O)C(Cc1ccccc1)N1C(=O)/C(=C/c2cccs2)SC1=S (stereo unspecified) | 3% |
| O=C(NCc1ccccc1)C1=C[C@@H](c2csc3ccccc23)C[C@@H](OCc2ccc(CO)cc2)O1 | 43.8% (active) |
| Cc1cccc(/N=C/c2c(O)ccc3oc4c(c23)CCCC4)n1 | 3.8% |
| COC(=O)N/N=C/c1cc(Cl)cc(Cl)c1OCc1ccccc1F | -1.4% |
| COc1ccc(C(=O)N/C(=C/c2cccs2)c2nc3ccccc3[nH]2)cc1OC | -5.7% |
| CCC(C)NC(=O)c1cc(Cl)c(NC(=O)C2=C(C)OCCS2)cc1OC (stereo unspecified) | -9.8% |
| O=C(NC(=S)Nc1cccc2cnccc12)c1ccccc1 | 80.9% (active) |

| Structure (SMILES) | inhibition |
| --- | --- |
| COc1cc(/C=N/NS(=O)(=O)c2ccc(C)cc2)ccc1OCc1ccc(C(=O)O)cc1 | 18.4% |
| O=C(CCCCCn1c(=S)[nH]c2ccc(N3CCOCC3)cc2c1=O)NCc1ccccc1 | 2.3% |
| CCOC(=O)C1=C(Cc2ccc(OC)cc2)C(=O)c2ccccc2C1=O | 3.6% |
| CCSc1nsc(NC(=O)Nc2ccccc2F)n1 | -1.8% |
| O=C1N=C(N2CCOCC2)S/C1=C\c1ccncc1 | -7.7% |
| CCCCCCCn1c(NC(=O)CC)nc2ccccc21 | 109% (active) |
| Cc1ccc(C(=O)NCC(=O)N2CCN(S(=O)(=O)c3cccs3)CC2)s1 | -28.4% |
| N#C/C(=C\c1ccccc1[N+](=O)[O-])C(=O)NCc1ccccc1 | -5% |
| Cc1cccc(Cc2nnc(CCC(=O)N(C)Cc3ccncc3C)o2)c1 | -15.4% |
| CCCCC(=O)N/N=C/c1ccc(Sc2cccc3cccnc23)o1 | -12.8% |
| COc1ccc2ccccc2c1/C=N\NC(=O)c1ccc(C)s1 | -3.2% |
| CCCOC(=O)c1cc(=O)[nH]c2ccccc12 | -5.2% |
| COc1ccc(F)cc1S(=O)(=O)NCCN1CCOCC1 | 15.5% |
| COc1ccccc1/C=N/N(C(C)=O)c1nc(-c2ccc(F)cc2)cs1 | 9.4% |
| COc1cccc(CNS(=O)(=O)c2ccc3c(c2)CC(C)N3C(=O)C2CC2)c1 (stereo unspecified) | 11.6% |
| Cc1nnc(SCC(=O)c2ccccc2F)n1Cc1ccccc1 | -6.1% |
| COc1cc(C(=O)Nc2scc(-c3ccc(C)cc3)c2C(=O)O)cc(OC)c1OC | 12.7% |
| CS(=O)(=O)c1nc(-c2ccccc2)cc(-c2ccccc2)c1C#N | 68.3% (active) |
| COC(=O)c1ccc(N/N=C/c2cc([N+](=O)[O-])cc(OC)c2O)cc1 | -49.6% |
| O=[N+]([O-])c1cccc(S(=O)(=O)Nc2ccc(S(=O)(=O)N3CCCC3)cc2)c1 | -4% |
| CC(C)C1OC2(C)OC(=N)C1(C#N)C(C#N)(C#N)C2c1ccccc1 (stereo unspecified) | 78.7% (active) |
| Cc1nn(CCC#N)c(N)c1C1(O)C(=O)Nc2c(Cl)cc(Cl)cc21 (stereo unspecified) | -6.9% |
| CC(C)C(=O)Nc1ccc(Cl)cc1-c1nc2ccccc2[nH]c1=O | 34.6% |
| O=C(Nc1ccc(S(=O)(=O)N2CCCC2)cc1)c1cc(=O)c2ccccc2o1 | -3.6% |
